# 12-LOX inh: inhibitors of human 12S-lipoxygenase ALOX12. P18054. purified 12hLO, xylenol orange hydroperoxide absorbance. Potency, µM (doses to about 108 µM), hits mostly inhibitors. 580,000 compounds, 1.1% hits. AID 1671190
# Target sequence (P18054 whole entry, looked up): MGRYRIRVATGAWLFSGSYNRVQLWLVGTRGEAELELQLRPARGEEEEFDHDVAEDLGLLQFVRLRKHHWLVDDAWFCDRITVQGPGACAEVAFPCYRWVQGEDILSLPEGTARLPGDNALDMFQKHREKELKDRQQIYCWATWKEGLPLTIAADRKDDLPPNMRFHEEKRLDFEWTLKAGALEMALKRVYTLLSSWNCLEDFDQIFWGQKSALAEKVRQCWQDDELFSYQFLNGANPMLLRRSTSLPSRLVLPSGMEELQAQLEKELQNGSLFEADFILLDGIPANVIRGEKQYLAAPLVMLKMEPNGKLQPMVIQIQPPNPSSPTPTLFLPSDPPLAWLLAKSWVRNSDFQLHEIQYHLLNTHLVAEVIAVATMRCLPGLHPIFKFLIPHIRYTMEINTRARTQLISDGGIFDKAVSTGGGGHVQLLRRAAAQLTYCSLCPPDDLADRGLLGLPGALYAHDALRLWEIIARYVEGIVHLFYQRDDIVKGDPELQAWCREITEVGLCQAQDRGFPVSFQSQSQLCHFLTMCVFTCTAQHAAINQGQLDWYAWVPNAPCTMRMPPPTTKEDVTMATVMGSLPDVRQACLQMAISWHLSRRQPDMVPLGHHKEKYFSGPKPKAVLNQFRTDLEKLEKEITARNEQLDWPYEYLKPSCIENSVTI
#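 Purified human 12hLO (150 nM final) in 25 mM Hepes, 0.01% Triton X-100, pH 7.0 was preincubated 15 min at room temperature with compound. Then 40 uM arachidonic acid was added, 30 min. Hydroperoxide was read by Fe-XO absorbance ratio 573/405 nm.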
# TDP1 cell CPT: growth inhibition of DT40 Tdp1-/-;hTDP1 cells with camptothecin (screen for TDP1 inhibitors) | chicken DT40 Tdp1-/-;hTDP1 cells + 20 nM CPT, ATP luminescence, 48 h | Potency, µM (doses to about 46.2 µM), actives largely listed as inhibitors | 420,000 compounds, 12% hits; also: nearly all actives have a fitted effect of over 55% in size
#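 Cell growth measured by CellTiter-Glo luminescence after a minimum 48 h, 37 C compound exposure with 20 nM CPT in Tdp1-knockout DT40 cells stably expressing hTDP1, seeded 400/well; qHTS titration format.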
# HT1080-NT tox: kills 2HG-producing HT-1080-NT fibrosarcoma cells; HT-1080-NT fibrosarcoma viability, CellTiter-Glo ATP luminescence, 48 h; Potency, µM (series often up to 46.1 µM), actives largely listed as cytotoxic; 360,000 compounds, 1.6% hits; AID 686970;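 also: NT is the 2HG producing partner of a matched IDH1 knockdown line; nearly all actives have a fitted effect of over 55% in size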
#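 Viability by CellTiter-Glo luminescence after 48 h compound exposure at 37C of HT-1080-NT cells (750/well, RPMI, 5% FBS). % activity scaled between DMSO wells and medium-only wells, then curve-fitted and categorized by curve class.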
# TDP1 cell noCPT: qHTS for Inhibitors of human tyrosyl-DNA phosphodiesterase 1 (TDP1): qHTS in cells in absence of CPT; Potency, µM (titrated, usually from 46.2 µM), most hits filed as inhibitors; 420,000 compounds, 15% hits; AID 686978, 2013; DT40 Tdp1-/- hTDP1 cells, no CPT, ATP luminescence, 48 h; also: nearly all actives have a fitted effect of over 55% in size
#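 Cells were dispensed at 400 per well, compounds added by pin tool, plates incubated ≥48 hr at 37 °C, then CellTiter-Glo added for 30 min at room temperature before luminescence reading. Line: DT40 Tdp1-/- complemented with hTDP1; camptothecin omitted.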
# HT1080 IDH1KD tx: HT-1080 IDH1 knockdown cell toxicity (counter line); HT-1080 IDH1 knockdown viability, ATP luminescence, 48 h; Potency, µM (highest dose often 46.1 µM), most hits filed as cytotoxic; 360,000 compounds, 2% hits; AID 686971
#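 Assay cells: HT-1080 with IDH1 knockdown, 750 per well, RPMI/5% FBS. Exposure: 48 h at 37 °C following 2 h pre-incubation. Read: CellTiter-Glo luminescence; fitted concentration-response, curve class assigned.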
# IL-1B inflam inh: inflammasome signaling inhibition, IL-1 beta readout. THP-1 LPS/ATP IL-1B secretion, AlphaLISA, 16 h; active compounds read low. activity change, % at 57.5 µM. 360,000 compounds, 4.7% hits. AID 743279; in the data active = activity change below about -50%; inconclusive = mostly about -30% to -49%
#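 Secreted IL-1B measured by AlphaLISA bead assay after 16 h compound exposure of THP-1 cells; compounds (final up to 57.5 uM) added 1 h before LPS (250 ng/mL) and ATP (1.25 mM) stimulation; lower signal means less secretion.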
# Hits are given with their value; 0 = inactive; ? = inconclusive; - = not tested or not shown. Many of the other results were omitted from the sample, so hits are more common in it than they were. Unless noted, calls follow the shape of the dose curve; as a rule, active = well fitted curve in the direction sought with a large enough effect; inconclusive = small, poorly fitted or top-dose-only effect, or another doubt; inactive = no such curve, though single readings can be large; an effect the other way counts as inactive or inconclusive.
SMILES,12-LOX inh,TDP1 cell CPT,HT1080-NT tox,TDP1 cell noCPT,HT1080 IDH1KD tx,IL-1B inflam inh
CN(C(=O)c1ccco1)c1nc(-c2ccc(Cl)cc2)cs1,0,?,0,?,0,?
Cc1cccc(NC(=O)NNC(=O)COc2ccc([N+](=O)[O-])cc2)c1C,0,0,0,0,0,0
CC(=O)c1c(C)[nH]c(C(=O)CSc2ccc(Br)cc2)c1C,0,-,-,-,-,-
CC(C)C[C@H]1CN([C@@H](CC(C)C)CN2CCC[C@@H]2CN2C(=S)NC[C@@H]2Cc2ccc(O)cc2)C(=S)N1CCc1ccccc1,?,13µM,?,9.2µM,?,?
O=C(CSc1nc2nc(-c3cccs3)cc(C(F)(F)F)c2c(=O)[nH]1)C(F)(F)F,0,13µM,?,?,?,0
COc1ccc(-c2nc(CCNC(=O)c3cccs3)cs2)cc1OC,0,?,-,21µM,-,-
CN1CCN(CC(=O)Nc2c(C(=O)c3ccccc3)oc3ccccc23)CC1,0,?,23µM,?,21µM,-71
CC(C)N(Cc1ccccc1)C(=O)COC(=O)c1ccc(F)cc1Cl,0,-,-,-,-,-
Clc1ccccc1/C=C/c1ccnc2ccccc12,0,?,0,?,0,0
O=C(CCN1CCC2CCC(C2)C1)c1ccc(F)cc1 (stereo unspecified),0,3.26µM,0,2.91µM,0,0
COc1cccc(NC(=O)Cc2nc(-c3ccccc3)sc2-c2ccc(C)cc2)c1,0,?,0,16µM,0,0
OC[C@@H]1CN(Cc2ccccc2)C[C@H](n2cnc3c(NC4CC4)ncnc32)O1,0,0,0,0,0,0
Cc1ccc(-n2nc(C)c([C@@H]3C=C[C@@H](NCc4cccc(C#N)c4)C3)c2C)cc1Cl,0,-,-,-,-,-
CCOc1ccc(NC(=S)Nc2ccccc2C2(C)CC2)cc1,?,?,0,8.2µM,0,?
CCN(c1ccccc1)S(=O)(=O)c1cccc(C(=O)NCC(c2cccs2)N(C)C)c1 (stereo unspecified),0,?,0,20.6µM,0,0
Cc1cccc(C(=O)NC2CC3CCCC(C2)N3S(=O)(=O)c2ccccc2)c1 (stereo unspecified),0,13µM,0,18.4µM,0,-55.8
COc1cc(NC(=O)CC(c2cccs2)N2Cc3ccccc3C2=O)cc(OC)c1OC (stereo unspecified),0,23µM,-,23µM,-,-
CCC(C)c1ccc(S(=O)(=O)N2CCN(C(C)C(=O)NC3CCCC3)CC2)cc1 (stereo unspecified),0,15µM,0,?,0,0
Cc1sc(NC(=O)c2ccccc2)c(C(c2ccc(Cl)cc2)N2CCN(CCO)CC2)c1C (stereo unspecified),?,23.1µM,?,25.9µM,?,-65.6
CC(C)(C)c1ccc(C(=O)NC(Cc2c[nH]c3ccccc23)C(=O)OCC(=O)c2ccc(Br)cc2)cc1 (stereo unspecified),0,0,-,?,-,-
O=c1nc2sc3ccccc3n2c(=O)n1-c1ccc(Cl)c(Cl)c1,0,?,-,10µM,-,-
CN1CCN(S(=O)(=O)c2ccc(Br)s2)CC1,0,0,0,0,0,0
CCOc1ccccc1NC(=O)C1Cc2ccccc2CN1S(C)(=O)=O (stereo unspecified),0,0,0,0,0,0
COc1ccc(COc2cc(-c3cccc(OC)c3)nc3ccc(NC(C)=O)cc23)cc1,0,0,0,0,0,0
N#Cc1ccc(OCCOc2ccc(C#N)cc2)cc1,0,-,-,-,-,-
SMILES,12-LOX inh,TDP1 cell CPT,HT1080-NT tox,TDP1 cell noCPT,HT1080 IDH1KD tx,IL-1B inflam inh
CCN(CC)CCN(C(=O)c1ccc(S(=O)(=O)N2CCCC2)cc1)c1nc2cc(C)cc(C)c2s1,0,?,?,?,?,?
Cc1nn(C)c(C)c1NS(=O)(=O)c1ccc(N2CCCC2=O)cc1,0,18.4µM,0,16.4µM,?,-56.6
COc1ccccc1CNC(=O)c1[nH]c(C)c(C(C)=O)c1C,?,0,0,?,0,0
COc1ccc(CNC(=O)[C@H](C)N2C(=O)N3CCc4c([nH]c5ccccc45)[C@@]3(C)C2=O)cc1OC,0,2.59µM,0,4.11µM,0,0
Cn1c(=O)[nH]c(=O)c2c1nc(N1CCN(Cc3ccc(F)cc3)CC1)n2CCc1ccccc1,0,-,-,-,-,-
CCOC(=O)CSc1nnc2n1C(C)(C)Cc1ccccc1-2,0,0,0,0,0,0
COc1ccc(/C(C)=N/NC(=O)c2cc(-c3cccnc3)nc3ccccc23)cc1,0,0,0,0,0,0
CCc1nc2c(OCc3ccc(C#N)cc3)cccn2c1N(C)C(=O)C(C)C,0,?,0,?,0,0
COCCNC(=O)c1ccc(C(C)(C)C)cc1,0,-,-,-,-,-
S=c1sc2c(N3CCN(Cc4ccccc4)CC3)ncnc2n1-c1ccccc1,0,16.4µM,0,23.1µM,0,0
C=CCn1c(=O)c2ccccc2n2c(SCC(=O)O)nnc12,0,0,0,0,0,0
CCN1CCN(S(=O)(=O)c2cc(OCC(=O)NC3CCCCC3)c(C)cc2Cl)CC1,0,23µM,0,?,0,?
CC(C)c1ccc(OCC(=O)NNC(=S)NC(=O)c2ccco2)c(Br)c1,?,?,0,?,0,0
CCc1ccccc1Nc1nn2c(=O)c3ccc(C(=O)Nc4ccc(OC)cc4)cc3nc2s1,0,20.6µM,-,13µM,-,-
COc1ccc(-c2nc(C(C)C)nc3c2CCN(C(=O)c2ccc(Cl)nc2)CC3)cc1,0,-,-,-,-,-
C[C@]12c3[nH]c4cc(-c5ccco5)ccc4c3CCN1C(=O)[C@@H](CC(=O)NCCCn1ccnc1)C[C@@H]2C(=O)N1CCOCC1,-,0,0,0,0,0
N#Cc1ccc(C2Nc3ccccc3C3OCCCC23)cc1 (stereo unspecified),0,-,-,-,-,-
CCOC(=O)c1cnc2c(OC)cccc2c1N1CC(C)CC(C)C1 (stereo unspecified),0,11.6µM,0,7.31µM,0,0
COCc1cccc(-c2csc(C(C)(NC(C)=O)c3ccc(OC)cc3)n2)c1 (stereo unspecified),0,18µM,0,?,0,0
COC(=O)CN=Cc1c(C)[nH]n(-c2ccccc2)c1=O,0,0,0,0,0,0
CC(C)C(=O)Nc1ccc(S(=O)(=O)N2CCC(c3nc4ccccc4[nH]3)CC2)cc1,0,?,0,21µM,0,0
N/C(=N\OC(=O)/C=C/c1ccccc1Cl)c1ccncc1,0,0,0,0,0,-56
COc1ccc([N+](=O)[O-])cc1NCC(=O)Nc1cccc(S(=O)(=O)N2CCCC2)c1,0,?,0,16µM,0,0
O=C(Nc1ccc(OC(F)(F)F)cc1)c1nc2ccccc2nc1N1CCOCC1,0,-,-,-,-,-

# Compound activity deposited in PubChem BioAssay by National Center for Advancing Translational Sciences (NCATS).
